Measured values reported in ChEMBL document CHEMBL1157539, “Thousands of chemical starting points for antimalarial lead identification” (Nature, 2010).

Assays:
Assay type in all cases: functional
[1] = system: Plasmodium falciparum; test: GSK_TCMDC: Inhibition of Plasmodium falciparum 3D7 in whole red blood cells, using parasite LDH activity as an index of growth. Test compounds present at 2uM
[2] = system: Plasmodium falciparum; test: GSK_TCMDC: Inhibition of Plasmodium falciparum Dd2 in whole red blood cells, using parasite LDH activity as an index of growth. Test compounds present at 2uM
[3] = system: HepG2; test: GSK_TCMDC: Percent inhibition of human HepG2 cell line. Test compounds present at 10uM.

Compound	Inhibition [1] [%]	Inhibition [2] [%]	Inhibition [3] [%]
CN1CCCN(Cc2ccc(-c3ccc(NC(=O)c4ccc(Cl)cc4)cc3)cc2)CC1.O=C(O)C(F)(F)F	96	67	58
Fc1ccc(CN2CCN(c3ncnc4cc(-c5ccccc5)sc34)CC2)cc1	82	82	7
CCOc1cc(C(=O)N[C@@H](Cc2ccccc2)[C@H](O)CNC(C)(C)c2cccc(OC)c2)cc(N2CCCS2(=O)=O)c1	99	99	0
CCCCCCNCc1c(O)ccc2c(CNCCCCCC)c(O)ccc12.Cl	100	100	22
CC(C)(C)NCCN(Cc1ccc(-c2ccc(C(F)(F)F)cc2)cc1)C(=O)Cn1c(CCc2cccc(F)c2F)nc(=O)c2c1CCC2.O=C(O)C(O)C(O)C(=O)O	95	48	6
COC(=O)c1ccc(OCC(C)NCC(O)c2cccc(C(F)(F)F)c2)cc1.O=C(O)/C=C/C(=O)O (configuration not stated)	94	81	6
Br.CC1(C)NC(N)=NC(=N)N1OCCOc1ccc2ccccc2c1	93	96	70
COc1ccc(N(C)Cc2cnc3nc(N)nc(N)c3n2)cc1	98	0	15
COc1ccc2nccc([C@@H](O)CN3CCC(NCCNc4cccc(F)c4)CC3)c2c1.CS(=O)(=O)O	98	73	11
N#Cc1ccc2c(c1)CN(C1CCC(NC(=O)/C=C/c3cc(C(F)(F)F)cc(C(F)(F)F)c3)CC1)CCC2 (configuration not stated)	95	4	34
C=C(C)Cn1cc(C2CCN(CCN3CCC(CNC(=O)c4ccc(-c5ccc(C#N)cc5)cc4)CC3)CC2)c2ccccc21	99	94	64
CCCCc1ccc2[nH]c(NC(=O)OC)nc2c1 [PARBENDAZOLE]	98	1	26
CSc1ccc(NC(=O)Nc2cc(C)nc3ccccc23)cc1Br	100	66	7
Cn1nc(C(F)(F)F)c(-c2ccc(F)cc2)c1NC(=O)Nc1ccccc1	100	99	3
CN1CCC(N(Cc2ccc(-c3ccc(Cl)cc3)cc2)C(=O)Cn2c(CCc3cccc(F)c3F)cc(=O)c3ccccc32)CC1.O=C(O)C(O)C(O)C(=O)O	97	88	93
COc1ccc(C2CCN(CCCCNC(=O)c3ccc(NC(=O)c4ccc(Cl)cc4)cc3)CC2)c(OC)c1.Cl	100	95	32
O=C(NCCc1ccccc1)N(Cc1ccc(-c2cccc(CN3CCNCC3)c2)cc1)C1CCN(Cc2ccccc2)CC1.O=C(O)C(F)(F)F	90	29	27
Cc1nc2nc(N)nc(N)c2c(C)c1Cc1ccc(O)cc1.Cl	94	0	64
CCc1cn2c3c(cc(C(=O)N[C@@H](Cc4ccccc4)[C@H](O)CNC(C)C)cc13)N(C)S(=O)(=O)C2.O=CO	98	98	16
CCOc1ccc(N2C(N)=NC(N)=NC2(C)C)cc1.Cl	95	0	10

Compound	Inhibition [1] [%]	Inhibition [2] [%]	Inhibition [3] [%]
Cc1ccc2c(Cc3cnc(N)nc3N)cc(C)c(N)c2n1.Cl	91	92	0
CN(C)c1cc(NC(=O)Nc2ccccc2)c2ccccc2n1	100	98	11
Cc1ccccc1C1CCN(C2CCC(NC(=O)c3ccc(-c4cc(C(F)(F)F)nn4C)s3)CC2)CC1 (configuration not stated)	98	68	42
CN(CCc1ccccn1)Cc1ccc(-c2ccc(-c3nc4ccccc4[nH]3)s2)cc1	100	48	29
CCN(CC)C(=O)C(=O)c1c[nH]c2ccc(Cl)cc12	96	96	1
COc1ccc(N2C(=O)c3c(c4ccccc4n3C)C2c2ccccc2O)cc1 (configuration not stated)	96	91	32
Cc1cccc2nc(-c3ccc(-c4ccc(CN5CCCC(N)C5)cc4)cc3)[nH]c12.O=C(O)C(F)(F)F (configuration not stated)	99	100	33
O=C(O)C(F)(F)F.c1ccc2c(c1)CN(CC1CC1)CC1(CCN(Cc3c[nH]c4cnccc34)CC1)O2	100	14	30
COc1cc2nc(N3CCC(CCCC4CCNCC4)CC3)nc(NCc3ccccn3)c2cc1OC.O=C(O)C(F)(F)F	100	6	2
Cc1ccc2c(c1)C1(CC(=O)N(CCc3scnc3C)C1=O)C(=O)N2Cc1ccccc1 (configuration not stated)	83	73	0
O=C(NNC(=O)c1ccc(CCN2CCC(c3nc(COCC(F)(F)F)c(-c4ccc(F)cc4)o3)CC2)cc1)Nc1ccc(Oc2ccccc2)cc1	100	89	38
COc1cc2c(cc1OC)C(C(=O)Nc1cc(OC)c(OC)c(OC)c1)C(c1ccc(SC)cc1)N(C)C2=O (configuration not stated)	97	64	14
O=C(Nc1ccc(F)cc1)NC1CCN(CCCCCNC(=O)C2CC2c2ccc(Cl)c(Cl)c2)CC1 (configuration not stated)	100	20	46
COc1ccc(NC(=O)Nc2cccc(-c3ccc(-c4nc5cc(C(F)(F)F)ccc5[nH]4)cc3)c2)cc1	100	29	46
CN1CCN(c2ccnc3cc4c(cc23)N(C(=O)Nc2ccc3c(c2)CCCC3=O)CC4)CC1.Cl	100	64	5
COc1ccccc1C(=O)N1CCN(Cc2cccs2)CC1	96	1	87
CCOC(=O)C1=C(C)NC(C)=C(C(=O)OCC)C1(C(=O)OCc1ccccc1)c1cccc(C(F)(F)F)c1	88	60	0
Cc1ccc(F)cc1S(=O)(=O)Nc1cccc(CCN2CCC(N3CCCCC3)CC2)c1	96	9	15
CCCN1CCN(CC(O)CNC(=O)Nc2ccc(Cl)cc2)CC1.O=C(O)C(F)(F)F (configuration not stated)	100	100	6
Nc1ccc(-c2nc3cc(Cc4ccc5[nH]c(-c6ccc(N)cc6)nc5c4)ccc3[nH]2)cc1	100	96	47

Compound	Inhibition [1] [%]	Inhibition [2] [%]	Inhibition [3] [%]
Cc1[nH]c2c(NCc3ccc(F)cc3)nccc2c1C	83	0	63
Cc1[nH]c(C)c(-c2ccc(Oc3ccc(O)cc3)cc2)c(=O)c1Cl	91	87	0
Cl.FC(F)(F)c1ccc2c(NCCc3ccccc3)ccnc2c1	87	9	14
Cl.Oc1cc(Nc2ccnc3ccc(I)cc23)c(F)cc1Cl	95	13	20
Oc1cccc(/C=N/Nc2ccnc3cc(Cl)ccc23)c1	100	95	0
FC(F)(F)c1ccc2[nH]c(-c3ccc(-c4ccc(CN5CCN(c6cnccn6)CC5)cc4)cc3)nc2c1.O=C(O)C(F)(F)F	99	50	21
CC1CCN(c2nc(C(=O)NCCc3ccc(Cl)c(Cl)c3)c(C(C)C)s2)CC1.O=C(O)C(F)(F)F	88	38	0
CN(C)c1ccc(CN2CCC(NC(=O)c3ccc(-c4cccc(Cl)c4)s3)CC2)cc1.O=C(O)C(F)(F)F	93	44	65
Cc1ccc(-n2c(Sc3ncnc4sccc34)nnc2N2CCCC2)cc1	99	100	0
C=CC[C@H](C[C@H](O)[C@H](Cc1ccccc1)NC(=O)c1ccc(-c2cccnn2)cc1)C(=O)NC1CCCCC1	83	0	2
CC1CCCN(C(=O)C(C)Nc2cc(Cl)ccc2N2CCOCC2)C1 (configuration not stated)	100	96	0
COc1cccc(C(=O)NCCOc2ccccc2)c1Oc1ccccc1	98	98	14
CC(C)COc1ccc(Cl)cc1Cc1ccc(-c2nc3ccc(F)cc3[nH]2)o1	97	49	35
CC(C)CNC(=O)CN1C(=O)C(c2ccccc2)(c2ccccc2)N=C1N	94	46	15
OC1(c2ccc(Br)cc2)CCN(C2CCN(Cc3ccccc3)CC2)CC1	100	18	8
COCCNCc1ccc(-c2ccc(CNC3CCN(Cc4ccccc4)CC3)cc2)cc1.O=C(O)C(F)(F)F	100	61	22
Cc1cc(N[C@@H](Cc2ccccc2)C(=O)Nc2ccccc2)nc(NCCc2ccccn2)n1.O=C(O)C(F)(F)F	97	50	0
CC(Cc1ccc(NC(=O)c2ccc(CC(C)NCc3ccc(Cl)c(Cl)c3)cc2)cc1)NCCc1cccc(Cl)c1 (configuration not stated)	92	33	26
CC(=O)Nc1nc(C(=O)Nc2cccc(-c3cccc(-c4nc5cccc(C)c5[nH]4)c3)c2)cs1	100	94	28
